PubChem BioAssay AID1159580 (chemical genetic matrix, 2015)
Where “and” joins values, the source holds several entries; their conditions need not be identical. Equal values may be shown once. In all, about 5,500 compounds went through this assay and about 2,000 (36%) were called active. Not shown: some 18% with an inconclusive outcome. Cut-off read from the data, not from the text of the source: active = normalized growth mostly below about 0.91 (no sharp cut-off); inconclusive = no clear call, values can overlap the other calls; inactive = mostly above about 0.92. The list shows a part of the results.

Experiment: chemical genetic growth profiling, strain panel (AID 1159580);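 note: tested at 20 µM; growth read once vehicle control cultures reached saturation at 30 °C; 1 = growth at the plate median or of vehicle wells; lower values mean less growth of the strain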
Conditions: S. cerevisiae deletion strains, growth OD
[1] = locus YHR030C, strain SLT2, hits give low values
[2] = locus YHR079C, strain IRE1, hits give low values
[3] = locus YJL095W, strain BCK1, hits give low values
[4] = locus YJR066W, strain TOR1, hits give low values
[5] = locus YLR113W, strain HOG1, hits give low values
[6] = locus YNL183C, strain NPR1, hits give low values
[7] = locus YOR231W, strain MKK1, hits give low values
[8] = locus YPL256C, strain CLN2, hits give low values
[9] = locus YAL013W, strain DEP1, hits give low values
[10] = locus YBR229C, strain ROT2, hits give low values
[11] = locus YDL101C, strain DUN1, hits give low values
[12] = locus YEL061C, strain CIN8, hits give low values
[13] = locus YGR078C, strain PAC10, hits give low values
[14] = locus YJL187C, strain SWE1, hits give low values
[15] = locus YJR043C, strain POL32, hits give low values
[16] = locus YJR075W, strain HOC1, hits give low values
[17] = locus YKL190W, strain CNB1, hits give low values
[18] = locus YLR039C, strain RIC1, hits give low values
[19] = locus YLR262C, strain YPT6, hits give low values
[20] = locus YMR263W, strain SAP30, hits give low values
[21] = locus YNL153C, strain GIM3, hits give low values
[22] = locus YPL241C, strain CIN2, hits give low values

Measured: normalized growth

C[C@H]1CC2C([C@@H](O)C[C@@]3(C)C2CC[C@]3(O)C(=O)COC(=O)CCC(=O)O)[C@@]2(C)C=CC(=O)C=C12 (some centres not stated)
inactive: [1] 0.999 | [2] 1.02 | [3] 1.02 | [4] 1 | [5] 1.04 | [6] 0.995 | [7] 1.06 | [8] 1.03

CC1=C2[C@H]3OC(=O)[C@@H](C)[C@@H]3CC[C@@]2(C)C=CC1=O
inactive: [9] 1.01 | locus YAL021C, strain ccr4, hits give low values 0.97 | locus YAL026C, strain drs2, hits give low values 0.968 | locus YAL030W, strain snc1, hits give low values 0.982 | locus YBL061C, strain skt5, hits give low values 0.968 | locus YBR009C, strain hhf1, hits give low values 0.975 | locus YBR021W, strain FUR4, hits give low values 0.972 | locus YBR023C, strain chs3, hits give low values 0.953 | locus YBR171W, strain sec66, hits give low values 0.962 | [10] 1.01 | locus YBR231C, strain swc5, hits give low values 0.992 | locus YBR279W, strain paf1, hits give low values 0.994 | locus YCL011C, strain gbp2, hits give low values 0.979 | locus YCL016C, strain dcc1, hits give low values 0.995 | locus YCL029C, strain bik1, hits give low values 1.04 | locus YCL061C, strain MRC1, hits give low values 0.976 | locus YCL069W, strain vba3, hits give low values 0.967 | locus YCR088W, strain abp1, hits give low values 0.976 | locus YDL005C, strain med2, hits give low values 0.964 | locus YDL035C, strain GPR1, hits give low values 1.02 | locus YDL040C, strain nat1, hits give low values 0.979 | locus YDL074C, strain BRE1, hits give low values 1.02 | [11] 1.02 | locus YDL185W, strain tfp1, hits give low values 1.02 | locus YDL192W, strain arf1, hits give low values 1.03 | locus YDR001C, strain nth1, hits give low values 0.98 | locus YDR069C, strain doa4, hits give low values 0.946 | locus YDR101C, strain arx1, hits give low values 1.01 | locus YDR137W, strain rgp1, hits give low values 0.972 | locus YDR159W, strain sac3, hits give low values 0.941 | locus YDR162C, strain NBP2, hits give low values 1.02 | locus YDR195W, strain ref2 0.953 | locus YDR297W, strain sur2, hits give low values 0.968 | locus YDR318W, strain mcm21, hits give low values 1.04 | locus YDR334W, strain swr1, hits give low values 0.96 | locus YDR335W, strain msn5, hits give low values 0.987 | locus YDR388W, hits give low values 1.01 | locus YDR392W, strain spt3, hits give low values 0.99 | locus YDR502C, strain sam2, hits give low values 1.02 | locus YEL003W, strain gim4, hits give low values 0.98 | locus YEL037C, strain rad23, hits give low values 0.978 | locus YEL061C, strain CIN8 (second series), hits give low values 0.972 | [12] 1.01 | locus YER015W, strain faa2, hits give low values 0.974 | locus YER016W, strain bim1, hits give low values 0.978 | locus YER110C, hits give low values 1.02 | locus YER111C, strain swi4, hits give low values 0.963 | locus YER155C, strain BEM2 (second series), hits give low values 0.946 | locus YER155C, strain BEM2, hits give low values 1 | locus YER167W, strain BCK2, hits give low values 1.01 | locus YFR010W, strain ubp6, hits give low values 0.953 | locus YGL078C, strain dbp3, hits give low values 1.02 | locus YGL086W, strain mad1, hits give low values 1.01 | locus YGL167C, strain pmr1, hits give low values 0.963 | locus YGL173C, strain kem1, hits give low values 0.974 | locus YGL227W, strain vid30, hits give low values 0.984 | locus YGL240W, strain doc1, hits give low values 0.963 | locus YGL248W, strain PDE1, hits give low values 1.03 | locus YGL253W, strain hxk2, hits give low values 0.98 | [13] 1.02 | locus YGR135W, strain pre9, hits give low values 1.03 | locus YGR229C, strain SMI1, hits give low values 1.05 | locus YGR252W, strain gcn5, hits give low values 0.991 | locus YHR013C, strain ard1, hits give low values 0.956 | locus YHR027C, strain rpn1, hits give low values 0.986 | [1] 0.981 | locus YHR079C, strain IRE1 (second series), hits give low values 1.02 | [2] 1 | locus YHR094C, strain hxt1, hits give low values 1.03 | locus YHR129C, strain ARP1, hits give low values 1.01 | locus YHR142W, strain chs7, hits give low values 0.98 | locus YHR200W, strain rpn10, hits give low values 1.01 | locus YIL066C, strain RNR3, hits give low values 1.02 | locus YIL073C, strain SPO22, hits give low values 1.06 | locus YIL125W, strain kgd1, hits give low values 1.02 | locus YIR030C, strain dcg1, hits give low values 1.02 | locus YJL092W, strain hpr5, hits give low values 0.975 | locus YJL095W, strain BCK1 (second series), hits give low values 0.964 | [3] 1.03 and 0.993 | locus YJL115W, strain asf1, hits give low values 0.973 | locus YJL129C, strain trk1, hits give low values 0.962 | locus YJL134W, strain LCB3, hits give low values 1.01 | locus YJL154C, strain vps35, hits give low values 0.98 | locus YJL164C, strain tpk1, hits give low values 0.984 | locus YJL166W, strain qcr8, hits give low values 0.969 | locus YJL168C, strain set2, hits give low values 1.02 | locus YJL187C, strain SWE1 (second series), hits give low values 1.02 | [14] 0.966 | [15] 1.01 | [4] 0.956 | [16] 1.02 | locus YKL009W, strain mrt4, hits give low values 1.03 | locus YKL068W, hits give low values 0.995 | locus YKL085W, strain MDH1 (second series), hits give low values 1.02 | locus YKL085W, strain MDH1, hits give low values 1.02 | locus YKL160W, strain elf1, hits give low values 0.994 | [17] 1.01 | locus YKR001C, strain vps1, hits give low values 1.03 | locus YKR026C, strain gcn3, hits give low values 0.965 | locus YKR091W, strain srl3, hits give low values 0.983 | locus YLL001W, strain dnm1, hits give low values 0.996 | locus YLL026W, hits give low values 0.995 | locus YLL041C, strain sdh2, hits give low values 0.998 | locus YLR027C, strain aat2, hits give low values 0.979 | [18] 1.04 | locus YLR058C, strain SHM2, hits give low values 1.02 | locus YLR102C, strain apc9, hits give low values 1.03 | [5] 0.963 | locus YLR221C, strain rsa3, hits give low values 0.959 | locus YLR258W, strain gsy2, hits give low values 0.985 | locus YLR262C, strain YPT6 (second series), hits give low values 0.997 | [19] 1.06 | locus YLR268W, strain sec22, hits give low values 1.02 | locus YLR320W, strain mms22, hits give low values 0.978 | locus YLR342W, strain FKS1 (second series), hits give low values 1.01 | locus YLR342W, strain FKS1, hits give low values 0.974 | locus YLR357W, strain rsc2, hits give low values 0.948 | locus YLR370C, strain arc18, hits give low values 0.977 | locus YLR371W, strain rom2, hits give low values 1.01 | locus YLR384C, strain iki3, hits give low values 0.96 | locus YLR418C, strain cdc73, hits give low values 1.03 | locus YML016C, strain PPZ1, hits give low values 1.02 | locus YML032C, strain rad52, hits give low values 1.02 | locus YML120C, strain ndi1, hits give low values 1.01 | locus YML124C, strain tub3, hits give low values 1.02 | locus YMR058W, strain fet3, hits give low values 0.977 | locus YMR078C, strain ctf18, hits give low values 1.04 | locus YMR125W, strain sto1, hits give low values 0.968 | locus YMR129W, hits give low values 0.997 | locus YMR205C, strain PFK2, hits give low values 0.982 | locus YMR223W, strain ubp8, hits give low values 1.01 | locus YMR231W, strain pep5, hits give low values 0.973 | [20] 1.02 | locus YMR307W, strain GAS1, hits give low values 1.05 | locus YNL067W, strain RPL9B, hits give low values 1.02 | locus YNL071W, strain lat1, hits give low values 0.994 | [21] 1.03 | [6] 0.951 | locus YNL209W, strain ssb2, hits give low values 0.981 | locus YNL233W, strain BNI4, hits give low values 1.02 | locus YNL248C, strain rpa49, hits give low values 0.962 | locus YNL250W, strain rad50, hits give low values 1.04 | locus YNL271C, strain bni1, hits give low values 1.02 | locus YNL298W, strain CLA4, hits give low values 1.03 | locus YNL307C, strain MCK1, hits give low values 1.03 | locus YNL322C, strain KRE1 (second series), hits give low values 0.954 | locus YNR049C, strain mso1, hits give low values 0.983 | locus YNR052C, strain pop2, hits give low values 1.01 | locus YOL012C, strain htz1 0.992 | locus YOL147C, strain pex11, hits give low values 1.02 | locus YOR001W, strain rrp6, hits give low values 0.939 | locus YOR061W, strain CKA2, hits give low values 1.02 | locus YOR069W, strain VPS5, hits give low values 1.01 | locus YOR070C, strain gyp1, hits give low values 0.984 | locus YOR080W, strain dia2, hits give low values 0.97 | locus YOR083W, strain WHI5, hits give low values 1.01 | locus YOR106W, strain vam3, hits give low values 1 | locus YOR136W, strain idh2, hits give low values 1.01 | locus YOR144C, strain elg1, hits give low values 1.02 | locus YOR184W, strain ser1, hits give low values 1.03 | [7] 0.965 | locus YOR265W, strain rbl2, hits give low values 0.99 | locus YOR270C, strain vph1, hits give low values 0.926 | locus YOR290C, strain snf2, hits give low values 0.982 | locus YOR316C, strain cot1, hits give low values 1.02 | locus YPL051W, strain arl3, hits give low values 0.987 | locus YPL078C, strain atp4, hits give low values 0.988 | locus YPL106C, strain sse1, hits give low values 0.96 | locus YPL240C, strain hsp82, hits give low values 0.964 | [22] 1.01 | [8] 0.977 | locus YPR119W, strain clb2, hits give low values 1.01 | locus YPR141C, strain kar3, hits give low values 1.02 | locus YPR163C, strain tif3, hits give low values 1.03 | locus YPR167C, strain met16, hits give low values 1.02 | strain wtn01, hits give low values 1

O=C(NNc1c(Cl)cc(Cl)cc1Cl)NC(=O)c1ccccc1F
inactive: [9] 0.997 | [10] 0.982 | [11] 0.998 | locus YDL134C, strain PPH21, hits give low values 1.02 | locus YDR150W, strain NUM1, hits give low values 1.02 | [12] 0.996 | [13] 1 | [1] 0.905 | locus YHR087W, strain rtc3, hits give low values 1.02 | [14] 0.999 | [15] 1 | [16] 0.99 | [17] 1.02 | [18] 0.936 | locus YLR058C, strain SHM2 (second series), hits give low values 1.02 | locus YLR085C, strain ARP6, hits give low values 0.992 | [19] 0.965 | locus YML094W, strain GIM5, hits give low values 1 | locus YMR219W, strain ESC1, hits give low values 1.02 | [20] 1.01 | locus YNL128W, strain TEP1, hits give low values 1.01 | [21] 0.989 | locus YNL298W, strain CLA4 (second series), hits give low values 0.986 | locus YNL322C, strain KRE1, hits give low values 1 | locus YNR030W, strain Alg12, hits give low values 1.04 | locus YPL055C, strain LGE1, hits give low values 1.01 | [22] 0.986 | locus YPR135W, strain CTF4, hits give low values 0.966
